The supplement of paper PMC10849652
The full data set covers some 8,800 targets. This sample favours those with a hit. About 0.5% of all pairs of compound and target were hits.

compound: O=C(CCCCCCC(=O)Nc1ccccc1)NO [vorinostat]; assay: log2 fold change, soluble protein after heating vs DMSO (PISA); higher = thermal stabilisation; K562 lysate, 10 uM; active = over 0.2 and 3.5 SD of the protein, either way, in both replicates (recomputed)
In short: (§1)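 Thermal stability, expressed as log-two fold change relative to solvent controls, is given from duplicates. Crude K562 extract in PBS pH 7.4 with 1 mM MgCl2, at 1 mg/mL protein, was treated with 10 μM compound for 30 min and heated in aliquots for 3 min across 48°C-58°C. After pooling, adjustment to 0.5% NP-40 at 4°C and centrifugation at 21,000xg for 90 min, supernatant protein was measured by TMTpro 16plex LC-MS/MS with channel sums equalised.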

Sequence of UniProt Q86SX3 (Q86SX3 whole entry, looked up): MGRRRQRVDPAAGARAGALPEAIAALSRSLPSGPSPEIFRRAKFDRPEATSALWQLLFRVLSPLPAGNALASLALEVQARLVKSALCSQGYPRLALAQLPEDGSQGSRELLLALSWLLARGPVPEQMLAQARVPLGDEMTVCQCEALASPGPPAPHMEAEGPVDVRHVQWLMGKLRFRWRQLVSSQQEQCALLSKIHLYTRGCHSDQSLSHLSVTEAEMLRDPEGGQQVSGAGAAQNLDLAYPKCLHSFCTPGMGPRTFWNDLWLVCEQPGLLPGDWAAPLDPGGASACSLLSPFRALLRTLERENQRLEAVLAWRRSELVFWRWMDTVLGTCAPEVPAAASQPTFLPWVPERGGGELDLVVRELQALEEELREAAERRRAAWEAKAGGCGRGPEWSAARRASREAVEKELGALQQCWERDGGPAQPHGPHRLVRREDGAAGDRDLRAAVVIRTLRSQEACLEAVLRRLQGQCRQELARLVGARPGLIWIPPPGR
Sequence of UniProt Q9UNS1 (Q9UNS1 whole entry, looked up): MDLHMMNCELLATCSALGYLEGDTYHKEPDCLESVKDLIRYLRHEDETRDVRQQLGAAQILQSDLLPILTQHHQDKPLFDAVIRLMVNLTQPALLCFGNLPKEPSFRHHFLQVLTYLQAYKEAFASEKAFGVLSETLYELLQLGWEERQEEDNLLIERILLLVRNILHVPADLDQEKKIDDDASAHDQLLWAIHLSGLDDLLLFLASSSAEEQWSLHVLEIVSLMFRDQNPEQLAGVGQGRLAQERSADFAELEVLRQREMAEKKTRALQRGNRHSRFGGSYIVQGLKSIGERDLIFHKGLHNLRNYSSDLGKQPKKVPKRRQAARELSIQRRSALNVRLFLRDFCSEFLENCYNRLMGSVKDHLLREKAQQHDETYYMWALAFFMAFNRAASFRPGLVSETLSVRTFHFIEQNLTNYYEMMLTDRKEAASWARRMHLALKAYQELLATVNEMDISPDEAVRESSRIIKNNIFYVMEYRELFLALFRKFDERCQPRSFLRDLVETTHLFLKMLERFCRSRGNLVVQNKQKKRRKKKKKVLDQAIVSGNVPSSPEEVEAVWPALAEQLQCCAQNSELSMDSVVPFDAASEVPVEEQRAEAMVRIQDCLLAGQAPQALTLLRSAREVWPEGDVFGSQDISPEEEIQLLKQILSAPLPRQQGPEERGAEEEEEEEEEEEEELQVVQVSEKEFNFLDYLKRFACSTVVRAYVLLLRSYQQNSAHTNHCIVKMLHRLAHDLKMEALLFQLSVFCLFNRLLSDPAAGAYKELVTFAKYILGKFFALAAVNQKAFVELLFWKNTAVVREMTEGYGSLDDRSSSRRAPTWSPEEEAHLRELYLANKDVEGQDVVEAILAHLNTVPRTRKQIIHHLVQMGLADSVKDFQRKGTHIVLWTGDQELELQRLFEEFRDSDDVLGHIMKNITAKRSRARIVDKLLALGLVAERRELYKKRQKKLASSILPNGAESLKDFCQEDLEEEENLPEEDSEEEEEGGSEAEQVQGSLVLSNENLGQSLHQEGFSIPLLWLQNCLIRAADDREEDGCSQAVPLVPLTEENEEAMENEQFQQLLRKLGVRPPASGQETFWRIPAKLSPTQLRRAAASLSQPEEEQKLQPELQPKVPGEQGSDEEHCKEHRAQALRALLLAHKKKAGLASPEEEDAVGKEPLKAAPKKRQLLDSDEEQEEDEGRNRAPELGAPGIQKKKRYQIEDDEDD
Sequence of UniProt O14933 (O14933 whole entry, looked up): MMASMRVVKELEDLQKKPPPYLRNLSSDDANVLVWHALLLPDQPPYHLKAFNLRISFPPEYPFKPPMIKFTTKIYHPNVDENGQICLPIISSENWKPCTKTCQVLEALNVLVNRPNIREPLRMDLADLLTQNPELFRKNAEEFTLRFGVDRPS
Sequence of UniProt Q9UGU0 (Q9UGU0 whole entry, looked up): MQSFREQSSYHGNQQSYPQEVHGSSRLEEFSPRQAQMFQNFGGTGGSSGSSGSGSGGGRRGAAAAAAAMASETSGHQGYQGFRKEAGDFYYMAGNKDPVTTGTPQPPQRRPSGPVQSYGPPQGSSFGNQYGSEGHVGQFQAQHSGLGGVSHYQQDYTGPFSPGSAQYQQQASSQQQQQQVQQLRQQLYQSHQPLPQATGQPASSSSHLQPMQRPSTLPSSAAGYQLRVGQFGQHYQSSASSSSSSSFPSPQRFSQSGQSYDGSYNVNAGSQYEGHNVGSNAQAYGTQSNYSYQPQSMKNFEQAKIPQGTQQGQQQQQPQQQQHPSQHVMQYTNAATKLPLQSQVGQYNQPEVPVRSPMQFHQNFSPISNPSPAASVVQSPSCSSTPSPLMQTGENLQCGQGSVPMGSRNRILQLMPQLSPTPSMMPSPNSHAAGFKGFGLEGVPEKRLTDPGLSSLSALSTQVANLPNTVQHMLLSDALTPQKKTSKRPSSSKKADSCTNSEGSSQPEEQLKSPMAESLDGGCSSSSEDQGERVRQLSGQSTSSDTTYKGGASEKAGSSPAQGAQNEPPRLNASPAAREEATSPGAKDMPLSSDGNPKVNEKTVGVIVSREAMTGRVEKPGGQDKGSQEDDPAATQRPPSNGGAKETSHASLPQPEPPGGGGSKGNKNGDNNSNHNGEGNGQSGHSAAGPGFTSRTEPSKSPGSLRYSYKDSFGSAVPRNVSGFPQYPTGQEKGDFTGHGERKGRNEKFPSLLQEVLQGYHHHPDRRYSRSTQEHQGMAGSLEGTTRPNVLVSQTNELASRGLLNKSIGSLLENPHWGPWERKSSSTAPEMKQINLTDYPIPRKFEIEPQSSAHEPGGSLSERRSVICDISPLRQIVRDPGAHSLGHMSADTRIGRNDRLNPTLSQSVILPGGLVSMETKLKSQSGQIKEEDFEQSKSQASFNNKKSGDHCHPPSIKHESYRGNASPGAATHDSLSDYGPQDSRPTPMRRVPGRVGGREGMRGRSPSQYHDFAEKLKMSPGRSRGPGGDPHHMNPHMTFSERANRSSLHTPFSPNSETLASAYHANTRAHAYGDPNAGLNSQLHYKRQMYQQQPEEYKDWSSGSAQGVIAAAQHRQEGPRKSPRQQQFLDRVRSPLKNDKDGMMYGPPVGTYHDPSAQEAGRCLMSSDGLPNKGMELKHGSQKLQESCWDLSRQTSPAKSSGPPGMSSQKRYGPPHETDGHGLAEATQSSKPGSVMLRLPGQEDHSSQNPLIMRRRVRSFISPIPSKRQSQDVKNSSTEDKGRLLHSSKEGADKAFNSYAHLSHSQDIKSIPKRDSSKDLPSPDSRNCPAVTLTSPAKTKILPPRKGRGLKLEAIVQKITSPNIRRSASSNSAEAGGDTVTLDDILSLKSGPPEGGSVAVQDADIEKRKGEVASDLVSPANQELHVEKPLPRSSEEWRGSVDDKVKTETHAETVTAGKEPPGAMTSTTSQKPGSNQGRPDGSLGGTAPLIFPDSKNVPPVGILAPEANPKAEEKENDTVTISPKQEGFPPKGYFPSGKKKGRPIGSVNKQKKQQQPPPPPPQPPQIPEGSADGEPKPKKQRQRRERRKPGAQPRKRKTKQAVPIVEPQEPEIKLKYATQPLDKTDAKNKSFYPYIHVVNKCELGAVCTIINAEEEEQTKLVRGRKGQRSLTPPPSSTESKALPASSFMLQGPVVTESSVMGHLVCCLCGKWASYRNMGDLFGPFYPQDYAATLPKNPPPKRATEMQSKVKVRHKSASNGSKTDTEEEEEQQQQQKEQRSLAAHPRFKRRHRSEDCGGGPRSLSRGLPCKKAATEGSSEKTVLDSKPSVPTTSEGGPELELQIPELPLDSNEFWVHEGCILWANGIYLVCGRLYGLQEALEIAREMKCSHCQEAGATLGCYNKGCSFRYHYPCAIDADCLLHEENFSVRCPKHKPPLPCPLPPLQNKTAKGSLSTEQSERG
Sequence of UniProt Q04726 (Q04726 whole entry, looked up): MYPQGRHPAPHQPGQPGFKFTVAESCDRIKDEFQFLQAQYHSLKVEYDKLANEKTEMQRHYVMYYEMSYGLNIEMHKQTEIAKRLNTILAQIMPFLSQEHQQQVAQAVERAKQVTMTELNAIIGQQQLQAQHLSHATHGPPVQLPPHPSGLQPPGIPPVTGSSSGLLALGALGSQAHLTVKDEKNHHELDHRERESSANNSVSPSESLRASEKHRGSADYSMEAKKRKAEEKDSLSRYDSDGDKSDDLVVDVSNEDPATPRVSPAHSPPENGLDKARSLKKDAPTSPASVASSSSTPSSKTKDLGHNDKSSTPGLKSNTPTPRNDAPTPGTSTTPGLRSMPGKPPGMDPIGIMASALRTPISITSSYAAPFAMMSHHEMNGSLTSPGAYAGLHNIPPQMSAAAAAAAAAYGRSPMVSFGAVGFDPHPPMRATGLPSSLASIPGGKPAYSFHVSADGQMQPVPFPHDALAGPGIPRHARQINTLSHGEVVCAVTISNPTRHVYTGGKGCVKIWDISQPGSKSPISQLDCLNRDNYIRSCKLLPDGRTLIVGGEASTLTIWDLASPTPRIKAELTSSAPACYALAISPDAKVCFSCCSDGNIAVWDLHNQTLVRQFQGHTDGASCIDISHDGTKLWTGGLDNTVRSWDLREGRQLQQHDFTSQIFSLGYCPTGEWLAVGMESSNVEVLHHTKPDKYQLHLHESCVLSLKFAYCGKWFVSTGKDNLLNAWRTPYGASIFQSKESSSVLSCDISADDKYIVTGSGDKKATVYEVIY
Sequence of UniProt Q5R3I4 (Q5R3I4 whole entry, looked up): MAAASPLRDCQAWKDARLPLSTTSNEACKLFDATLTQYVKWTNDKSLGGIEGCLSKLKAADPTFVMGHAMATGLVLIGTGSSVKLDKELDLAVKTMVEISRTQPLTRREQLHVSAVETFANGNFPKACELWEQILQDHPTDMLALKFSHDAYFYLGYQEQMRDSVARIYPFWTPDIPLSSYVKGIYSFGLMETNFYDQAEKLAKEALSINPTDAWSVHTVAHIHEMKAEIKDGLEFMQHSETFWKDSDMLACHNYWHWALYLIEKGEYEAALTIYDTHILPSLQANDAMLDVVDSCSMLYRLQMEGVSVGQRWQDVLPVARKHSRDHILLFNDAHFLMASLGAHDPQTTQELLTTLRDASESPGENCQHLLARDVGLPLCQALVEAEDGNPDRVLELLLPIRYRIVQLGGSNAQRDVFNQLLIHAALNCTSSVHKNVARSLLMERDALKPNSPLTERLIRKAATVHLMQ

Row | Target | log2 fold change
1 | TFPT (UniProt P0C1Z6) | 0.289 (inactive)
2 | TRIM3 (UniProt O75382) | -0.055 (inactive)
3 | TMEM132A isoform 2 (UniProt Q24JP5) | -0.156 (inactive)
4 | UBE2L6 (UniProt O14933) | -0.477 (active)
5 | TLK1 isoform 2 (UniProt Q9UKI8) | -0.369 (active)
6 | TXNRD2 isoform 3 (UniProt Q9NNW7) | -0.94 (active)
7 | TUBB4A (UniProt P04350) | -0.448 (active)
8 | TUBAL3 (UniProt A6NHL2) | -0.195 (inactive)
9 | TGFBR1 isoform 2 (UniProt P36897) | 0 (inactive)
10 | UBXN2B (UniProt Q14CS0) | 0.085 (inactive)
11 | TMSB4X (UniProt P62328) | 0.103 (inactive)
12 | U2AF1L5 (UniProt P0DN76) | -0.363 (inactive)
13 | TPD52L2 isoform 3 (UniProt O43399) | 0.258 (inactive)
14 | TCF3 isoform 2 (UniProt P15923) | -0.196 (inactive)
15 | TEDC1 (UniProt Q86SX3) | -0.356 (active)
16 | TRPM4 (UniProt Q8TD43) | 0.161 (inactive)
17 | TCF20 (UniProt Q9UGU0) | -0.067 (inactive)
18 | UBR4 isoform 4 (UniProt Q5T4S7) | -0.792 (active)
19 | TASP1 (UniProt Q9H6P5) | 0.481 (active)
20 | TNFAIP3 (UniProt P21580) | -0.12 (inactive)
21 | TSPAN3 (UniProt O60637) | 0.105 (inactive)
22 | TTC38 (UniProt Q5R3I4) | -0.044 (inactive)
23 | TLE3 isoform 5 (UniProt Q04726) | 0.144 (inactive)
24 | TM2D3 (UniProt Q9BRN9) | 0.096 (inactive)
25 | TIMELESS (UniProt Q9UNS1) | -0.412 (active)

compound: O=C(O)c1ccc2c(c1)nc(Nc1cccc(Cl)c1)c1ccncc12 [silmitasertib]; assay: as above
In short: as §1

Row | Target | log2 fold change
26 | TFPT (UniProt P0C1Z6) | -0.18 (inactive)
27 | TRIM3 (UniProt O75382) | -0.179 (inactive)
28 | TMEM132A isoform 2 (UniProt Q24JP5) | 0.351 (inactive)
29 | UBE2L6 (UniProt O14933) | 0.037 (inactive)
30 | TLK1 isoform 2 (UniProt Q9UKI8) | 0.117 (inactive)
31 | TXNRD2 isoform 3 (UniProt Q9NNW7) | -0.194 (inactive)
32 | TUBB4A (UniProt P04350) | 0.065 (inactive)
33 | TUBAL3 (UniProt A6NHL2) | 0.069 (inactive)
34 | TGFBR1 isoform 2 (UniProt P36897) | 0.076 (inactive)
35 | UBXN2B (UniProt Q14CS0) | 0.053 (inactive)
36 | TMSB4X (UniProt P62328) | -0.076 (inactive)
37 | U2AF1L5 (UniProt P0DN76) | -0.069 (inactive)
38 | TPD52L2 isoform 3 (UniProt O43399) | -0.058 (inactive)
39 | TCF3 isoform 2 (UniProt P15923) | -0.056 (inactive)
40 | TEDC1 (UniProt Q86SX3) | 0.068 (inactive)
41 | TRPM4 (UniProt Q8TD43) | -0.091 (inactive)
42 | TCF20 (UniProt Q9UGU0) | 0.054 (inactive)
43 | UBR4 isoform 4 (UniProt Q5T4S7) | -0.004 (inactive)
44 | TASP1 (UniProt Q9H6P5) | -0.018 (inactive)
45 | TNFAIP3 (UniProt P21580) | -0.003 (inactive)
46 | TSPAN3 (UniProt O60637) | -0.056 (inactive)
47 | TTC38 (UniProt Q5R3I4) | -0.014 (inactive)
48 | TLE3 isoform 5 (UniProt Q04726) | 0.019 (inactive)
49 | TM2D3 (UniProt Q9BRN9) | 0.339 (inactive)
50 | TIMELESS (UniProt Q9UNS1) | 0.018 (inactive)

compound: O=C1NC(=O)C(c2cnc3ccccn23)=C1c1cn2c3c(cc(F)cc13)CN(C(=O)N1CCCCC1)CC2; assay: as above
In short: as §1

Row | Target | log2 fold change
51 | UBAP2L (UniProt F8W726) | 0.021 (inactive)
52 | TMEM132A isoform 2 (UniProt Q24JP5) | 0.227 (inactive)
53 | UBE2L6 (UniProt O14933) | 0 (inactive)
54 | TLK1 isoform 2 (UniProt Q9UKI8) | 0.156 (inactive)
55 | TUBB4A (UniProt P04350) | 0.095 (inactive)
56 | UBN1 (UniProt Q9NPG3) | -0.463 (inactive)
57 | TCF4 (UniProt P15884) | 0.078 (inactive)
58 | TMSB4X (UniProt P62328) | 0.219 (inactive)
59 | UBAP2, A0A0D9SFI5 | -0.094 (inactive)
60 | TCF3 isoform 2 (UniProt P15923) | 0.043 (inactive)
61 | UBAP2L isoform 1 (UniProt Q14157) | 0.088 (inactive)
62 | TEDC1 (UniProt Q86SX3) | -0.012 (inactive)
63 | TFPI isoform 2 (UniProt P10646) | 0.019 (inactive)
64 | TRPM4 (UniProt Q8TD43) | -0.078 (inactive)
65 | UCP2 (UniProt P55851) | 0.035 (inactive)
66 | TCF20 (UniProt Q9UGU0) | -0.056 (inactive)
67 | TASP1 (UniProt Q9H6P5) | 0.029 (inactive)
68 | TENM4 (UniProt Q6N022) | 0.143 (inactive)
69 | TUBGCP5 (UniProt Q96RT8) | 0.042 (inactive)
70 | TNFAIP3 (UniProt P21580) | 0.004 (inactive)
71 | THAP9 (UniProt Q9H5L6) | 0.09 (inactive)
72 | TMEM154 (UniProt Q6P9G4) | 0.008 (inactive)
73 | TRAF7 (UniProt Q6Q0C0) | 0.059 (inactive)
74 | TTC38 (UniProt Q5R3I4) | -0.022 (inactive)
75 | TLE3 isoform 5 (UniProt Q04726) | -0.058 (inactive)
76 | TNIK isoform 5 (UniProt Q9UKE5) | -0.134 (inactive)
77 | TIMELESS (UniProt Q9UNS1) | 0.062 (inactive)
